# PubChem BioAssay (EPA / NIEHS)
# Results filed as inconclusive are left out. The source made the active and inactive calls. The calls were made as follows: active = hit-call score of the fitted dose curve at least 0.9, where 1 is the maximum; inconclusive = response in the unintended direction; inactive = score below 0.9.
# Legend:
# [1] = TOX21_p53_BLA_p4_viability: Viability Assessment in the Tox21 HCT-116 p53 Agonism Beta-lactamase Assay, Phase 4 (AID 2283597);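 also: hits lower the luminescence signal meaning cytotoxicity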
# In short: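 HCT-116 p53-bla cells, 4000/well, dosed after 5 h attachment and incubated 16 h at 37 °C, 5% CO2. Viability from CellTiter-Glo ATP luminescence after 30 min at room temperature, taken after the beta-lactamase read; loss of signal indicates cytotoxicity.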
# [2] = target: Cellular tumor antigen p53 (Homo sapiens) (UniProt P04637); assay: TOX21_p53_BLA_p4_ratio: Tox21 HCT-116 p53 Agonism Beta-lactamase Assay, Ratio, Phase 4 (AID 2283601)
# In short: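 HCT-116 p53 beta-lactamase reporter cells (4000/well) preincubated 5 h, then compound (217-fold dilution of DMSO stock) for 16 h at 37C. CCF4-AM substrate added 2 h at room temperature; 460/530 nm emission ratio fitted upward versus DMSO.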
# [3] = target: Cellular tumor antigen p53 (Homo sapiens) (UniProt P04637); assay: TOX21_p53_BLA_p5_ratio: Tox21 HCT-116 p53 Agonism Beta-lactamase Assay, Ratio, Phase 5 (AID 2283599)
# In short: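 HCT-116 p53-bla cells (4000/well) plated 5 h, dosed with compound (217-fold DMSO dilution) for 16 h at 37 C; CCF4-AM substrate 2 h at room temperature. Activity is the 460/530 nm emission ratio (405 nm excitation), fitted in gain-of-signal direction versus DMSO.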
# [4] = TOX21_p53_BLA_p5_viability: Viability Assessment in the Tox21 HCT-116 p53 Agonism Beta-lactamase Assay, Phase 5 (AID 2283600)
# In short: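 HCT-116 p53 beta-lactamase reporter cells, 4000/well, were exposed to compound (pin transfer, 217-fold dilution) for 16 hours at 37C. Cellular ATP was read by CellTiter-Glo luminescence after 30 min at room temperature.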
# Chain of Cellular tumor antigen p53 (Homo sapiens) (P04637 whole entry, looked up): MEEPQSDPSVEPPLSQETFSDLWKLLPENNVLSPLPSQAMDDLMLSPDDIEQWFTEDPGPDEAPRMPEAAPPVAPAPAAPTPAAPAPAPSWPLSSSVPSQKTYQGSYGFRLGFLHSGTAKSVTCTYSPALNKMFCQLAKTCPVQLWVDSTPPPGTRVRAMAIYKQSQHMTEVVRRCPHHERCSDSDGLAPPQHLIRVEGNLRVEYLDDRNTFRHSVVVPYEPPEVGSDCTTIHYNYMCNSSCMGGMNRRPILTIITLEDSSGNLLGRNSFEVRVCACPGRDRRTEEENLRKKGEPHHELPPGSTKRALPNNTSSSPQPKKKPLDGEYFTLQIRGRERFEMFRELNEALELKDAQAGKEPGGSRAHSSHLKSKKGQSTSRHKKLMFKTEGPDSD
smiles,measurement,setting,value
C=CCc1cc(OC)c(O)c(C(=O)NCCO)c1,outcome,[1],inactive
same,outcome,[2],inactive
Nc1ccc(S(=O)(=O)NC(=O)c2ccccc2)cc1,outcome,[3],inactive
same,outcome,[2],inactive
CCCCc1cc2ccccc2c(OCCN(C)C)n1,outcome,[4],inactive
same,outcome,[2],inactive
CN1CCC[C@@H]1Cc1c[nH]c2ccc(CCS(=O)(=O)c3ccccc3)cc12,outcome,[3],inactive
O=C(O)CNC(=O)c1ccc(CO)o1,outcome,[3],inactive
CO[C@]1(NC(=O)CSC(F)F)C(=O)N2C(C(=O)O)=C(CSc3nnnn3CCO)CO[C@H]21,outcome,[3],inactive
CC(C)CCOC(=O)C=Cc1ccccc1,outcome,[3],inactive
same,outcome,[4],inactive
O=S(=O)(O)CO,outcome,[3],inactive
same,outcome,[2],inactive
Nc1ccc(S(=O)(=O)Nc2ccccc2)cc1,outcome,[3],inactive
same,outcome,[2],inactive
Cc1ccc(C)cc1,outcome,[4],inactive
Cc1ccc(CO)cc1,outcome,[3],inactive
same,outcome,[4],inactive
same,outcome,[2],inactive
CCN(CC)CCn1c(=O)c(Cc2ccc(OC)cc2)nc2ccccc21,outcome,[4],inactive
ClCCl,outcome,[1],inactive
same,outcome,[2],inactive
C[C@H]1c2cccc(O)c2C(O)=C2C(=O)[C@]3(O)C(O)=C(C(N)=O)C(=O)[C@@H](N(C)C)[C@@H]3[C@@H](O)[C@@H]21,outcome,[1],inactive
same,outcome,[2],inactive
c1ccc(SCCSc2ccccc2)cc1,outcome,[3],inactive
same,outcome,[4],inactive
same,outcome,[2],inactive
NC(=O)Oc1ccc(Cc2ccccc2)cc1,outcome,[1],inactive
same,outcome,[2],inactive
Nc1nc(CC(=O)O)cs1,outcome,[1],inactive
same,outcome,[2],inactive
Nc1ccccc1S(=O)(=O)O,outcome,[3],inactive
same,outcome,[4],inactive
Cc1ccnc(NS(=O)(=O)c2ccc(N)cc2)n1,outcome,[3],inactive
same,outcome,[4],inactive
same,outcome,[2],inactive
CC(CN1c2ccccc2Sc2ccc(S(=O)(=O)N(C)C)cc21)N(C)C (stereo not drawn),outcome,[1],inactive
same,outcome,[2],inactive
